# Experimental data from paper PMC13494018.
# Values without a mark were called inactive. The rule behind the calls is not given here.
# B1: design_600_24101276-ad9d-4944-b73e-53bb160363ad_1759_dldesign_0_cycle1_af2pred (protein)
# chain: GEEASKKAKEDAKLVSEAAKYAKEAGKYAKKIAELKPEKAEEAKKIKEKSAKLLYELADNIEDEEKAKEYLDEIKKLYKEAEELYKEA
# B2: design_600_24101276-ad9d-4944-b73e-53bb160363ad_1497_dldesign_0_cycle1_af2pred (protein)
# chain: DEAHKRAKALYEEDRALQKELRKKAKEAKEMAKEFADDPVWKAKAEEASKLNLQALFDPENKETREKGEKTYEEVYKKYKELKKKK
# B3: design_600_24101276-ad9d-4944-b73e-53bb160363ad_1889_dldesign_0_cycle1_af2pred (protein)
# chain: MAEKEALIAELKAKAAEAKAKGAAGSAGEQFQWDVIAAGYEKGAEAAKKAKTAEEAKKAAKEAVEKAKRVAEHIKKSEEEAEKRA
# B4: design_600_24101276-ad9d-4944-b73e-53bb160363ad_1126_dldesign_0_cycle1_af2pred (protein)
# chain: SEEAKKLLEELKKAAEEAIAKAKELEKEDPAKAAEYAKKALKELRAKGKEIAELDPAFAPEAGAEVQKVQEYRAEAEAKALRKK
# B5: design_600_24101276-ad9d-4944-b73e-53bb160363ad_1404_dldesign_0_cycle1_af2pred (protein)
# chain: SLKEEIKNKEKSGKNNVEAAKMAAEEGDITFAKSAIAAAKKAIEQLKELAKKATPEVAKEGKEAAEKLEKEREEAEKLLKKKEA
# B6: design_600_24101276-ad9d-4944-b73e-53bb160363ad_1035_dldesign_0_cycle1_af2pred (protein)
# chain: EKLEEAEKERDKAVDKLAALVAKALGPEAGAKARAAAKKGLAALKAVVAEAAKTSGLTAELAKALHEVYQATAEAELLKKK
# B7: design_600_24101276-ad9d-4944-b73e-53bb160363ad_2193_dldesign_0_cycle1_af2pred (protein)
# chain: SLEKEIEKLAKELKKAKELDPKTAAEELRKIAKEARKVGKEAAKKDKELAKKAAKLAQEAYEAAAEKEQQARLE
# B8: design_600_24101276-ad9d-4944-b73e-53bb160363ad_1440_dldesign_0_cycle1_af2pred (protein)
# chain: SEKVKKDSEAIRKLVKAVKEAGKAAKAAAKAAPEVAAVAEAAQKASAQLVFEALDEENIEEAAKKAEEAIKAAAEAVKAAAKAAK
# B9: design_600_24101276-ad9d-4944-b73e-53bb160363ad_1928_dldesign_0_cycle1_af2pred (protein)
# chain: GALEEAKKVIEDARDKLSAVAAKKSPEYAKEVADNLEKVAKGEGVKEHATRAAEVLAEADPENAAELKKYLAEAVQTYLQLRAEAEK
# B10: design_600_24101276-ad9d-4944-b73e-53bb160363ad_1735_dldesign_0_cycle1_af2pred (protein)
# chain: SEEEEKLREENRKIAEKERNAHVAKAAAKLVEKATPEEAVAILEKAAKAASDTEFFLALAKKVKAEGKKGVKEAVKALKKRAKEL
# B11: design_600_24101276-ad9d-4944-b73e-53bb160363ad_1218_dldesign_0_cycle1_af2pred (protein)
# chain: DEEKKKKAAEALDKAAELAKKAAEDEKYLPEALKALKETAKLAGEALGAEAAHAILEARAVVKAKGKEGAKEAAEVLEELRKKVR
# B12: design_600_24101276-ad9d-4944-b73e-53bb160363ad_2321_dldesign_0_cycle1_af2pred (protein)
# chain: AQKAKNEAESLLTRAEQALEAGVSGDAEQAKKAAEKIEEYAKKAEEIGKKYPEVKEYAEKKAEEIKELAKKAKEAAKKK
# B13: design_600_24101276-ad9d-4944-b73e-53bb160363ad_2211_dldesign_0_cycle1_af2pred (protein)
# chain: SEAYEEAKKEAEAAVKALKELAKEKPEAKEKAEKLIKRVEEELKKAEEGNEEAARIAKGSIEARKLAAESVLKT
# B14: design_600_24101276-ad9d-4944-b73e-53bb160363ad_1181_dldesign_0_cycle1_af2pred (protein)
# chain: AAEEEIKKAITEAKDAALDSAYIAAKDPSKAAEAEAAYNAALGKLEEALKVLDEETRKKAIQSVKNIRDSTYEASKKSLKS
# B15: design_600_24101276-ad9d-4944-b73e-53bb160363ad_1742_dldesign_0_cycle1_af2pred (protein)
# chain: MEEKYKKAKELLEKAKEEFKKGNYEKALKLAAESVALGYEALGDEEEAKKAKEKAEEALKNPETLGAVAGELLAEAKGLVHLLEIKIN
# B16: design_600_24101276-ad9d-4944-b73e-53bb160363ad_1044_dldesign_0_cycle1_af2pred (protein)
# chain: MTPEERKALALKEQAEHTAKAGKKLGAKDPEAALKAAERLKKLAERAKKTGTEEGKEAAKLAEEYAKELEKLAKKAKE
# B17: design_600_24101276-ad9d-4944-b73e-53bb160363ad_1872_dldesign_0_cycle1_af2pred (protein)
# chain: HSEEELKLLERMREIRKRAKEAVKLLKELGEKELGEKYAKEIADLLYQSIDDPENQEKYVEEAEAKAEELEKLAEEAKKKAEE
# B18: design_600_24101276-ad9d-4944-b73e-53bb160363ad_2022_dldesign_0_cycle1_af2pred (protein)
# chain: MKEEAKKLAKEAKEKAKEGAANPAYKKAITLYNEALADFRAAEATGSKEAFEEGKEYFKKAEEEEKKVKEKLEKE
# B19: design_600_24101276-ad9d-4944-b73e-53bb160363ad_1809_dldesign_0_cycle1_af2pred (protein)
# chain: SMEKEEAVKRREKAIEKGEKAIEEAAKEGIEAAEKAKEVMKELKKEAEKFGKETGPEGEKAAKTIKRIAENTEHGLEAIIRREKE
# B20: design_600_24101276-ad9d-4944-b73e-53bb160363ad_953_dldesign_0_cycle1_af2pred (protein)
# chain: DAKKAAADALVATAAAEDPSLKPLAQEVADKAIASEDGLKAAKEGMTALAKKYPEYAKAFAAAMQAFYETYNEAEFKKKKA
# B21: design_600_24101276-ad9d-4944-b73e-53bb160363ad_1967_dldesign_0_cycle1_af2pred (protein)
# chain: GNKKLAAELLKKSIEYFIEAVKSKKLSTASGYASKSAVYFAKAVYVGTGVPPEVAYKVRLIVLEIGLKAIEKRQEELKKKE
# B22: design_600_24101276-ad9d-4944-b73e-53bb160363ad_2034_dldesign_0_cycle1_af2pred (protein)
# chain: DEKVKKAKEEAEKISKEGVELAKKGAENPEKYEEYEKKAKELFDKAMAIAKEVAKENPEGGAKIAEIVHTLRAEAKAVIAKIK
# B23: design_601_c3fd07b4-2f34-4ad8-bd4e-2749faf628eb_72_dldesign_0_cycle1_af2pred (protein)
# chain: AAAAAAKKAEADATQLDLIAKSTEAIKDKVSPETVADVFAPAAAAYEKAAKLWSGNPAKAAEFKAKAKEMKAKYEKAKKEAE
# B24: design_600_24101276-ad9d-4944-b73e-53bb160363ad_984_dldesign_0_cycle1_af2pred (protein)
# chain: AKEEDLKKAEEELKKFAEEAAKELKEAGAKKQDIESTKEYGEHRAEAVVTTSKKKGLSPEELKKLVKEAKERIKKYKENKL
# B25: design_600_24101276-ad9d-4944-b73e-53bb160363ad_1965_dldesign_0_cycle1_af2pred (protein)
# chain: SEELEKVAKEAKEAAKERIEYAKKAAEANPALAETAKRMIEGAKELAKKVEKYAKEGDLKKAERERLRIESRKEQAKETLKKL
# B26: design_600_24101276-ad9d-4944-b73e-53bb160363ad_1344_dldesign_0_cycle1_af2pred (protein)
# chain: SFKKEAAIESSKELLDQAVAAAKADPARATEIAKTGLKKATERAKKAGEEAYKTVKEYGEKLLAEVEAAAKAAA
# B27: design_600_24101276-ad9d-4944-b73e-53bb160363ad_769_dldesign_0_cycle1_af2pred (protein)
# chain: NEELIKFKAKAYSTAYSTAHTVAAAEKIAKTGTPEEAAKAKAAAAKALARLKEVGKEAKKKGPEYAKAFEEAAKEGEKVLKELLA
# B28: design_600_24101276-ad9d-4944-b73e-53bb160363ad_1688_dldesign_0_cycle1_af2pred (protein)
# chain: GLKEEGKKKIKEIKELAKKALENPEKAEEYVKKARELAKEVAEKLPELGKEAAEAAQEALENRAEGKAKLAREK
# B29: design_600_24101276-ad9d-4944-b73e-53bb160363ad_2443_dldesign_0_cycle1_af2pred (protein)
# chain: VEEAEKRAKRLKEEAEKAAKELAKEGGEEKAKELLEKAKEAAEKFLEAAKKGDGKAAADYLSEARGYIAELRIEAKKLK
# B30: design_600_24101276-ad9d-4944-b73e-53bb160363ad_2181_dldesign_0_cycle1_af2pred (protein)
# chain: MSAAADAQLLLERAEQALAAAEANPELAPAANERIAAAAERLLGPEAAAALRAIAEEHADDPVAAVRAQYEYVAALAEKAEA
# B31: design_600_24101276-ad9d-4944-b73e-53bb160363ad_2225_dldesign_0_cycle1_af2pred (protein)
# chain: MSEGLKEAAKELVEELRETIATKSPEQARGELTLARSSAKSIEKLDPESGKELLAKVEELEKELEAKAAA
# B32: design_600_24101276-ad9d-4944-b73e-53bb160363ad_1238_dldesign_0_cycle1_af2pred (protein)
# chain: AVKEQAKALAEAGLKADVETAKKYAAAAVLLAFDSSDTEDVKYAAELLKKAAKEATDPEKKEAFERAARVVERAAEDMRKAEER
# B33: design_600_24101276-ad9d-4944-b73e-53bb160363ad_2244_dldesign_0_cycle1_af2pred (protein)
# chain: MEEEKKKEEKKKELKEKLKELEKKAEEAAKAAKADPAHLPELAAVAQELYQLSAEAEFEGDKETAEKAKEVARKAREVGKAARAA
# B34: design_600_24101276-ad9d-4944-b73e-53bb160363ad_894_dldesign_0_cycle1_af2pred (protein)
# chain: MTVEEYLKQAKEAGEEAIKILKETAKKDPSSKDVADMLIKAVETTLKEGSEKAKKEGAEKAKQLLEKMKLGLRTAKRLLENVERSE
# B35: design_600_24101276-ad9d-4944-b73e-53bb160363ad_1012_dldesign_0_cycle1_af2pred (protein)
# chain: VEELVKKAAEKKEKAVELIDEGKLEEAEKEAEELKKLAEEIKKKDPKLGEEALKGARALKRLIKEAKEAEEK
# B36: design_600_24101276-ad9d-4944-b73e-53bb160363ad_1283_dldesign_0_cycle1_af2pred (protein)
# chain: EEEKKEIAKKTEEYYKELLKVAKEVAAKDPSKKPELAKLTDEAAQYVAEAKAGLNPEEALEKVKKLLEEAKKIA
# B37: design_600_24101276-ad9d-4944-b73e-53bb160363ad_2105_dldesign_0_cycle1_af2pred (protein)
# chain: NMEEAKKLLKETEKAAKKAVEIAGEEAKPAAEKAIKVAEKFLKYGDVEALKDILAATKAYLAKVEAEKAAAA
# B38: design_600_24101276-ad9d-4944-b73e-53bb160363ad_1891_dldesign_0_cycle1_af2pred (protein)
# chain: GLEEEKKAVEEQKKKVEETGKKALEMAKSGEKAEEGLESLKKLIEETKEFAKKSKLKALAAEVTQLALEKLSEAKFELSKSKA
# Molecular target: VTCN1, Q7Z7D3
# Sequence (Q7Z7D3 whole entry): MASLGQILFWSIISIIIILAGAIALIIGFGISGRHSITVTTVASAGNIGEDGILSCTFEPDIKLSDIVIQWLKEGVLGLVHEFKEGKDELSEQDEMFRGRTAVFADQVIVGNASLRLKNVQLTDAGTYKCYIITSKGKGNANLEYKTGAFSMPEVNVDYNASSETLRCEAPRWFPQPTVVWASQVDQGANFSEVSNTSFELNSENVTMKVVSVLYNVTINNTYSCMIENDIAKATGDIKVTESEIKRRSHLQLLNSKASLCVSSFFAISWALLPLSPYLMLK
row,Binder,binding in a display sort
1,B1,not found
2,B2,not found
3,B3,not found
4,B4,not found
5,B5,not found
6,B6,binds (active)
7,B7,not found
8,B8,not found
9,B9,not found
10,B10,not found
11,B11,not found
12,B12,not found
13,B13,not found
14,B14,not found
15,B15,not found
16,B16,not found
17,B17,binds (active)
18,B18,not found
19,B19,not found

row,Binder,binding in a display sort
1,B20,not found
2,B21,not found
3,B22,not found
4,B23,not found
5,B24,not found
6,B25,not found
7,B26,not found
8,B27,not found
9,B28,not found
10,B29,not found
11,B30,not found
12,B31,not found
13,B32,not found
14,B33,not found
15,B34,not found
16,B35,not found
17,B36,not found
18,B37,not found
19,B38,not found
